Laboratory results from PubChem BioAssay AID687014 (The Scripps Research Institute Molecular Screening Center, 2013).
Screen size: about 370,000 compounds; about 6,800 (1.8%) were called active.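 The calls were made as follows: active = activation above a cutoff set at the mean of all screened compounds plus 3 SD (cut at about 10% in these data); inactive = the rest.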 What follows is part of a selection rich in actives, with near analogues and random picks from the rest.

What follows are compounds tested on Nuclear hormone receptor DAF-12 (Heterodera glycines), GAL4 fusion (assay: H. glycines DAF-12 receptor agonists, primary screen, cell-based, luminescence, HEK293, GAL4 fusion, UAS-luciferase (AID 687014;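 also: 0% = DMSO wells and 100% = sodium butyrate wells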)). Conditions: HEK293 GAL4-hgDAF12 UAS-luciferase reporter, agonist luminescence; at 6.8 µM; stronger effect = higher value; normalized to butyrate control.

| Structure (SMILES) | activation |
| --- | --- |
| COc1ccccc1CCNS(=O)(=O)c1cc2c3c(c1)C(C)C(=O)N3CCC2 (stereo not given) | -1.65% (inactive) |
| C#CCN(C[C@@H]1[C@@H](OC(=O)NC2CC2)[C@@H](OC(=O)NC2CC2)Cn2c(=O)ccc(=O)n21)S(=O)(=O)c1ccc(C)cc1 | -1.94% (inactive) |
| CS(=O)(=O)N(CC(=O)NC1CCCC1)Cc1ccc(F)cc1 | -0.56% (inactive) |
| O=C(NCC1COc2ccccc2O1)c1ccc(NC(=O)c2cc(F)ccc2F)cc1 (stereo not given) | -2.39% (inactive) |
| O=[N+]([O-])c1ccc2c(c1)C(N1CCOCC1)/C(=C/C1(O)CCCCC1)O2 (stereo not given) | -1.36% (inactive) |
| CCC(C)(C)NC(=O)C(c1ccc(O)cc1)N(C(=O)Cn1nnc2ccccc21)c1ccc(NC(C)=O)cc1 (stereo not given) | -2.76% (inactive) |
| COc1ccc(CSc2nnc(SCC(=O)Nc3ccccc3C(F)(F)F)s2)cc1 | -0.44% (inactive) |
| O=C(Nc1cccc(F)c1)NC1CCCc2ccccc21 (stereo not given) | -1.37% (inactive) |
| Nc1nc2cc(Cl)ccc2n1N | 0.42% (inactive) |
| Cc1ccc(NC(=S)NNC(=O)CSc2nnc(SCc3ccccc3Cl)s2)cc1 | 2.13% (inactive) |
| Cc1ccc2nc(-c3ccc(NC(=O)CN(C)S(=O)(=O)c4ccccc4)cc3)sc2c1 | 11.4% (active) |
| O=C(Cn1cnc([N+](=O)[O-])n1)NCCc1ccccc1 | 2.5% (inactive) |
| CC(C)Nc1nnc(SCC(=O)c2c[nH]c3ccccc23)s1 | -0.17% (inactive) |
| Cc1ccc2nc(CN(C)C(=O)[C@@H](Cc3ccccc3)NC(=O)[C@H]3O[C@@H](n4ccc(=O)[nH]c4=O)[C@H](O)[C@@H]3O)[nH]c2c1 | -0.28% (inactive) |
| CCOC(=O)c1ccc2c(c1)nc(C)n2CC | 12.8% (active) |
| COC(=O)[C@]1(Cc2ccccc2)NC=C(C(=O)c2ccccc2)[C@@H]1c1cccc(OC)c1 | 1.41% (inactive) |
| CN(C)S(=O)(=O)c1ccc2oc(SCC(=O)Nc3ccccc3F)nc2c1 | 15.5% (active) |
| O=C(Nc1nnc(C2CC2)s1)c1ccccn1 | 12.5% (active) |
| C[C@@H]1CN([C@@H](C)CO)C(=O)c2cccc(NC(=O)Nc3cccc4ccccc34)c2O[C@H]1CN(C)S(=O)(=O)c1ccccc1F | -4.71% (inactive) |
| COc1ccc2nc(N3CCN(C(=O)c4ccc([N+](=O)[O-])o4)CC3)sc2c1 | -2.68% (inactive) |
| Cc1ccc(NC(=O)c2cc(C)nn2-c2ccccc2)c(C)c1 | -1.76% (inactive) |
| Cc1[nH]c2ccccc2c1CC(=O)Nc1ccc(Nc2cccnc2)c(-c2cccc(Cl)c2)c1 | -1.25% (inactive) |
| CCc1c(-c2ccccc2OC)ncn1CCc1ccccc1OC | -2.96% (inactive) |

| Structure (SMILES) | activation |
| --- | --- |
| CC1CC(=NNC(=O)C2COc3ccccc3O2)CC(C)(C)C1 (stereo not given) | 3.29% (inactive) |
| Cc1nonc1NC(=O)c1oc2ccccc2c1C | 4.37% (inactive) |
| COc1ccc2c(c1)CN1CN(CCc3ccccc3)S(=O)(=O)CC21 (stereo not given) | 0.93% (inactive) |
| Cc1ccc(CCNC(=O)c2ccc3nc4ccccc4c(=O)n3c2)cc1 | 3.9% (inactive) |
| O=C(Nc1ccccc1F)c1ccc2c(c1)OCO2 | 11.2% (active) |
| Cc1ccc(C2NC(C(=O)O)CS2)cc1 (stereo not given) | -0.05% (inactive) |
| Cc1nc(NC(=O)C(C)(C)C)sc1[N+](=O)[O-] | -4.82% (inactive) |
| C=CC1=CCN(S(=O)(=O)C(C)(C)C)[C@@H]1CCO | 1.1% (inactive) |
| CC(C)[C@@H](C)/C=C/[C@@H](C)[C@H]1CC[C@@H]2[C@]1(C)CCC1[C@]23C=C[C@]2(C[C@@H](O)CC[C@]12C)N(c1ccc([N+](=O)[O-])cn1)O3 (stereo not given in full) | 0.26% (inactive) |
| O=C(CN1CCN(c2ccc(O)cc2)CC1)Nc1ccc(-c2ccccc2)cc1 | 0.81% (inactive) |
| Cc1ccsc1C(=O)NCCc1ccco1 | 8.62% (inactive) |
| Cc1cccc(N2C(=O)SC(N(CC(=O)O)c3cccc(C)c3)C2=O)c1 (stereo not given) | 2.06% (inactive) |
| COC(=O)c1ccccc1Oc1c(F)c(F)nc(N2CCOCC2)c1F | -0.09% (inactive) |
| COc1ccc(OC)c(CNC(=O)CCc2nc(-c3cccs3)no2)c1 | -2.24% (inactive) |
| CCOc1ccc(NC(=O)N(CCC(C)C)C(C)c2ccco2)cc1 (stereo not given) | -1.26% (inactive) |
| Cc1cc(=O)[nH]c(SCC(=O)Nc2ccc(Cl)cc2C)n1 | 1.76% (inactive) |
| Cc1nn(-c2ccccc2)c2[nH]c(C(F)(F)F)cc(=O)c12 | 0.5% (inactive) |
| COc1cc(/C=N/Nc2nc3ccccc3s2)ccc1O | 15% (active) |
| C=CCN1C(C(=O)OC)CN(Cc2cn(Cc3ccccc3)nn2)CCS1(=O)=O (stereo not given) | 0.93% (inactive) |
| O=C(Oc1ccc(-c2nc(-c3ccccn3)no2)cc1)c1ccccc1 | 10.9% (active) |
| S=C1NC(c2ccccc2)=NCN1c1ccc(Br)cc1 | 4.34% (inactive) |
| COc1ccc2nc(SCc3ccccc3)nc(C)c2c1 | 16.3% (active) |
| CCOC(=O)C1=C(C(=O)OCC)C2N(Cc3ccc(C#N)cc3)c3ccccc3[C@@]23C[C@@H](C(=O)OC)N(S(=O)(=O)c2ccc(F)cc2)C3=N1 (stereo not given in full) | 2.34% (inactive) |

| Structure (SMILES) | activation |
| --- | --- |
| CNC(=S)N1N=C(c2ccccc2)CC1c1ccc(Br)cc1 (stereo not given) | -1.01% (inactive) |
| CC(C)(C)n1nc(C2CC2)c(Br)c1NC(=O)c1ccccc1F | -1.55% (inactive) |
| O=C(Nc1ccc(-c2nnc(-c3ccccc3)o2)cc1)C1CCCO1 (stereo not given) | 13.7% (active) |
| Cc1ccc(/C=N/NC(=O)COc2ccccc2-c2ccccc2)cc1 | -6.53% (inactive) |
| Cc1ccc(C(=O)Nc2ccc3c(c2)OCCO3)cc1S(=O)(=O)N1CCOCC1 | 11% (active) |
| CC(C)Oc1ccc(C(=O)NCC(=O)Nc2ccc3c(c2)CCC3)cc1 | 2.22% (inactive) |
| O=C(Nc1ccccc1C(=O)NCCCn1ccnc1)c1ccc(Cl)cc1Cl | -1.62% (inactive) |
| N#Cc1c(NCCO)ccc([N+](=O)[O-])c1NCCO | -1.17% (inactive) |
| O=C(N/N=C/c1ccoc1)c1ccc(Cl)cc1Cl | 5.04% (inactive) |
| O=C(NCCCN1CCOCC1)c1ccccc1NS(=O)(=O)c1ccc(F)cc1 | -1.36% (inactive) |
| Cc1cc(NC(=O)Nc2ccccc2[N+](=O)[O-])no1 | 4.97% (inactive) |
| Cc1cccc(Cn2cnc3c(N)c(C)c(C)cc32)c1 | -4.28% (inactive) |
| Cc1ccc(N2C(=O)c3ccccc3C2(O)c2ncc[nH]2)cc1 (stereo not given) | 0.14% (inactive) |
| O=C(CCOc1ccccc1)NCc1ccccc1 | 0.5% (inactive) |
| Cc1cccc(NC(=O)Cc2ccc(Br)cc2)n1 | 3% (inactive) |
| O=C(CSc1cccc[n+]1[O-])c1ccc(-c2ccccc2)cc1 | 10.8% (active) |
| CN(C(=O)CSc1nc(C2CC2)nc2ccccc12)c1nc(-c2ccccc2)cs1 | 0.14% (inactive) |
| Cc1cc(C(=O)NN=C/C=C/c2ccco2)n[nH]1 | -0.85% (inactive) |
| Brc1ccccc1C1N=C(c2ccccc2)NO1 (stereo not given) | 20.2% (active) |
| O=C(CSc1nnc(-c2ccco2)o1)NCC(=O)c1ccccc1 | -1.52% (inactive) |
| CC(C)(C)C(=O)Nc1ccc(-c2cn3cccnc3n2)cc1 | 8.9% (inactive) |
| COC(=O)c1c(NC(C)=O)sc(C(=O)Nc2ccccc2OC)c1C | -3.24% (inactive) |
| CC(C)=CCc1c(O)c(CC=C(C)C)c2occ(-c3ccc(O)cc3)c(=O)c2c1O | 1.09% (inactive) |

| Structure (SMILES) | activation |
| --- | --- |
| C=CC[C@]12C[C@@]3(O[C@H](c4ccc(C(F)(F)F)cc4)N=C3C[C@H](c3ccc(OC)cc3)[C@H]1C)N(C1CCN(Cc3ccccc3)CC1)C2=O | 0.9% (inactive) |
| COc1ccc(/C=C/C(=O)OCC(=O)Nc2cccc(Oc3ccccc3)c2)c(OC)c1 | 2.49% (inactive) |
| C=CCN=C1NC(c2cccc(C(F)(F)F)c2)C(C(=O)OC)=C(C)N1C (stereo not given) | 1.38% (inactive) |
| Cc1ccccc1C(=O)NC(=S)NC1CC1 | 0.72% (inactive) |
| COCCNC(=O)Cn1cc2c(n1)CCCCC2 | 0.5% (inactive) |
| O=C(NC(CC(=O)N1CCN(c2ccccc2)CC1)c1ccccc1)c1ccccc1Cl (stereo not given) | -0.02% (inactive) |
| Cc1nn(C(=O)c2ccoc2C)c(N)c1-c1ccccc1 | 12.5% (active) |
| C[C@@H]1ON(C)[C@H]2C[C@H]3c4cc(N5CCOCC5)ccc4CCN3C[C@@H]12 | -4.54% (inactive) |
| O=C(NC(=S)NC1CCS(=O)(=O)C1)c1cccc([N+](=O)[O-])c1 (stereo not given) | 3.84% (inactive) |
| CC1CC(C)CN(CCCNC(=O)c2csc3c2CCCCC3)C1 (stereo not given) | 1.68% (inactive) |
| Cc1cnc(NC(=O)Cn2cnc3c2c(=O)n(C)c(=O)n3C)s1 | -0.21% (inactive) |
| O=C(CCCCCn1c(=O)[nH]c2ccccc2c1=O)NCCc1c[nH]c2ccccc12 | -0.27% (inactive) |
| Cc1cccnc1CC(C)NC(=O)c1cc(COc2cncc(Cl)c2)on1 (stereo not given) | 1.14% (inactive) |
| Brc1ccc2nc(N3CCCC3)sc2c1 | 14.3% (active) |
| CCOC(=O)[C@H]1CCC[C@@H](NS(=O)(=O)c2ccc(NC(C)=O)cc2)C1 | 1.29% (inactive) |
| Cc1ccn(-c2cccc(-n3ccc(C)n3)n2)n1 | 18.1% (active) |
| CN(CC(=O)Nc1ccc(Cl)cc1)C(=O)CNC(=O)c1ccc2ccccc2c1 | 12.3% (active) |
| COc1ccc(/C=N/Nc2ccccc2C(=O)O)cc1 | 12.8% (active) |
| Cc1c[nH]c2cccc(-c3ccc(Cl)cc3)c12 | 5.56% (inactive) |
| Cc1cc(C)c(S(=O)(=O)N2CCC(C(=O)OCc3c(C)noc3C)CC2)c(C)c1 | 1.53% (inactive) |
| CCN1C(=O)N[C@@H]2C[C@H](C(=O)N3CCCC3)[C@H](C)[C@H](c3ccccc3)C[C@@H]21 | 5.37% (inactive) |
